Inconclusive results are not listed. Where a call stands in place of a potency, no number is given. Active and inactive are the calls of the source. Calls follow the shape of the dose curve; as a rule, active = well fitted inhibition curve with a large enough effect; inconclusive = small, poorly fitted or top-dose-only effect; inactive = flat fitted curve, though single readings scatter.
Columns and labels:
Test in all cases: qHTS profiling for inhibitors of Plasmodium falciparum proliferation (AID 504749); also: nearly all actives have a fitted effect of over 60% in size
Conditions in all cases: P. falciparum in erythrocytes, SYBR Green DNA, 72 h; series mostly up to 28.7 µM
CP194 = system: CP194
How it was run: (§1)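 P. falciparum-infected erythrocytes (0.3% parasitemia, 2.5% hematocrit final) were exposed to compounds for 72 h at 37 C in 5% CO2, then lysed with SYBR Green buffer overnight at room temperature; parasite DNA fluorescence was normalized to artemisinin and DMSO controls.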

CP201 = system: CP201
How it was run: as §1

CP203 = system: CP203
How it was run: as §1

CP211 = system: CP211
How it was run: as §1

CP215 = system: CP215
How it was run: as §1

CP217 = system: CP217
How it was run: as §1

CP237 = system: CP237
How it was run: as §1

CP238 = system: CP238
How it was run: as §1

CP247 = system: CP247
How it was run: as §1

CP250 = system: CP250
How it was run: as §1
Potency is read from the fitted curve at half-maximal effect.

Row | Structure (SMILES) | Potency (CP194) | Potency (CP201) | Potency (CP203) | Potency (CP211) | Potency (CP215) | Potency (CP217) | Potency (CP237) | Potency (CP238) | Potency (CP247) | Potency (CP250)
1 | Clc1ccccc1C(c1ccccc1)(c1ccccc1)n1ccnc1 | 1.44 µM (active) | 4.55 µM (active) | 0.721 µM (active) | 2.28 µM (active) | 1.14 µM (active) | 0.631 µM (active) | 0.398 µM (active) | 0.794 µM (active) | 0.891 µM (active) | 1.58 µM (active)
2 | COc1ccccc1N1CCN(CC(O)COc2cccc3ccccc23)CC1 (stereo not given) | inactive | inactive | inactive | inactive | inactive | inactive | inactive | inactive | inactive | inactive
3 | COc1ccccc1OCC(O)CN1CCN(CC(=O)Nc2c(C)cccc2C)CC1 (stereo not given) | inactive | inactive | inactive | inactive | inactive | inactive | inactive | inactive | inactive | inactive
4 | NS(=O)(=O)c1cc2c(cc1Cl)NCNS2(=O)=O | inactive | inactive | inactive | inactive | inactive | inactive | inactive | inactive | inactive | inactive
5 | NCCc1cnc[nH]1 | inactive | inactive | inactive | inactive | inactive | inactive | inactive | inactive | inactive | inactive
6 | Nc1nnc(-c2cccc(Cl)c2Cl)c(N)n1 | inactive | inactive | inactive | inactive | inactive | inactive | inactive | inactive | inactive | inactive
7 | Cc1cc(C(C)(C)C)cc(C)c1CC1=NCCN1 | inactive | inactive | inactive | inactive | inactive | inactive | 3.98 µM (active) | inactive | inactive | inactive
8 | CCOC(=O)C(C)(C)Oc1ccc(Cl)cc1 | inactive | inactive | inactive | inactive | inactive | inactive | inactive | inactive | inactive | inactive
9 | Nc1nc2c(ncn2COC(CO)CO)c(=O)[nH]1 | inactive | inactive | inactive | inactive |  | inactive | inactive | inactive | inactive | inactive
10 | Cc1ccc(-c2cc(C(F)(F)F)nn2-c2ccc(S(N)(=O)=O)cc2)cc1 |  |  |  |  | 13.5 µM (active) |  |  | inactive |  | 
11 | O=c1c(O)c(-c2ccc(O)c(O)c2)oc2cc(O)cc(O)c12 |  |  |  |  | 13.5 µM (active) |  |  |  | 7.08 µM (active) | 
12 | CN(C)CCCN1c2ccccc2CCc2ccc(Cl)cc21 |  | inactive |  | inactive |  |  |  | inactive | inactive | inactive
13 | O=C1c2c(O)ccc(O)c2C(=O)c2c(NCCNCCO)ccc(NCCNCCO)c21 | 6.42 µM (active) | 6.42 µM (active) |  | 6.42 µM (active) | 6.42 µM (active) | 3.55 µM (active) | 1.26 µM (active) | 3.16 µM (active) | 3.16 µM (active) | 3.16 µM (active)
14 | CN(C)CCC=C1c2ccccc2C=Cc2ccccc21 |  |  |  | inactive |  | inactive | inactive |  | inactive | inactive
15 | COc1ccccc1OCCNCC(O)COc1cccc2[nH]c3ccccc3c12 (stereo not given) |  | inactive |  | inactive |  |  | 12.6 µM (active) |  |  | 
16 | CN(CCOc1ccc(NS(C)(=O)=O)cc1)CCc1ccc(NS(C)(=O)=O)cc1 | inactive | inactive | inactive | inactive |  | inactive | inactive | inactive | inactive | inactive
17 | Clc1ccc2c(c1)C(N1CCNCC1)=Nc1ccccc1O2 |  | inactive | inactive | inactive |  |  | 7.08 µM (active) |  |  | inactive
18 | COc1ccc(CCN(C)CCCC(C#N)(c2ccc(OC)c(OC)c2)C(C)C)cc1OC (stereo not given) |  | inactive |  |  |  | inactive |  | inactive | inactive | inactive
19 | Cn1cnc2c1c(=O)[nH]c(=O)n2C | inactive | inactive | inactive | inactive | inactive | inactive | inactive | inactive | inactive | inactive
20 | CC12CC3CC(C)(C1)CC(N)(C3)C2 | inactive | inactive | inactive | inactive | inactive | inactive |  | inactive | inactive | inactive
21 | COc1ccc2[nH]cc(CCNC(C)=O)c2c1 | inactive | inactive | inactive | inactive |  | inactive | inactive | inactive | inactive | inactive
22 | CC(C)C(=O)Nc1ccc([N+](=O)[O-])c(C(F)(F)F)c1 | inactive | inactive | inactive | inactive | inactive | inactive | inactive | inactive |  | inactive
23 | Cc1cn([C@H]2C[C@H](N=[N+]=[N-])[C@@H](CO)O2)c(=O)[nH]c1=O | inactive | inactive | inactive | inactive | inactive | inactive | inactive | inactive | inactive | inactive

Row | Structure (SMILES) | Potency (CP194) | Potency (CP201) | Potency (CP203) | Potency (CP211) | Potency (CP215) | Potency (CP217) | Potency (CP237) | Potency (CP238) | Potency (CP247) | Potency (CP250)
24 | O=C(Nc1ccc([N+](=O)[O-])cc1Cl)c1cc(Cl)ccc1O |  |  | 0.478 µM (active) |  | 0.536 µM (active) |  | 1.12 µM (active) | inactive |  | 
25 | COc1cc2c(c(OC)c1OC)-c1ccc(OC)c(=O)cc1[C@@H](NC(C)=O)CC2 | inactive | inactive | inactive | inactive |  | inactive | inactive | inactive | inactive | inactive
26 | CC#C[C@]1(O)CC[C@H]2[C@@H]3CCC4=CC(=O)CCC4=C3[C@@H](c3ccc(N(C)C)cc3)C[C@@]21C | 16.9 µM (active) | 15.1 µM (active) | 19 µM (active) | 13.5 µM (active) | 12 µM (active) | 11.2 µM (active) | 11.2 µM (active) |  | 8.91 µM (active) | 
27 | CN(Cc1cnc2nc(N)nc(N)c2n1)c1ccc(C(=O)N[C@@H](CCC(=O)O)C(=O)O)cc1 | inactive | inactive | inactive | inactive | inactive |  | 0.1 µM (active) |  |  | 0.178 µM (active)
28 | CN(C)CCOC(c1ccccc1)c1ccccc1 |  | inactive |  |  | inactive | inactive |  |  | inactive | inactive
29 | CC(C)NCC(O)c1ccc(O)c(O)c1 (stereo not given) | inactive | inactive | inactive | inactive | inactive | inactive | inactive | inactive | inactive | inactive
30 | CNCCCC12CCC(c3ccccc31)c1ccccc12 |  | inactive |  |  | inactive | inactive |  | inactive | inactive | inactive
31 | Clc1ccc2nsnc2c1NC1=NCCN1 | inactive | inactive |  | inactive | inactive | inactive | inactive | inactive | inactive | inactive
32 | O=C(c1ccc(OCCN2CCCCC2)cc1)c1c(-c2ccc(O)cc2)sc2cc(O)ccc12 |  | 9.53 µM (active) | 16.9 µM (active) |  | 19 µM (active) |  | 3.55 µM (active) |  | 7.08 µM (active) | 
33 | Clc1ccc(C(c2ccccc2Cl)C(Cl)Cl)cc1 (stereo not given) |  |  |  |  |  | inactive | inactive | inactive | inactive | inactive
34 | CCCCc1oc2ccccc2c1C(=O)c1cc(I)c(OCCN(CC)CC)c(I)c1 |  |  | 15.1 µM (active) |  | 15.1 µM (active) | 5.62 µM (active) | 7.08 µM (active) | 7.94 µM (active) | 8.91 µM (active) | 7.94 µM (active)
35 | O=C(c1ccc(F)cc1)C1CCN(CCn2c(=O)[nH]c3ccccc3c2=O)CC1 | inactive | inactive | inactive | inactive |  | inactive | inactive | inactive |  | 
36 | O=c1[nH]cc(F)c(=O)[nH]1 |  |  |  |  | inactive |  |  |  | 8.91 µM (active) | 
37 | Nc1c2c(nc3ccccc13)CCCC2 |  | inactive |  |  |  | inactive |  | inactive |  | inactive
38 | Cn1c(=O)c2[nH]cnc2n(C)c1=O | inactive | inactive | inactive | inactive | inactive | inactive | inactive | inactive | inactive | inactive
39 | O=C1N(c2ccccc2)c2ccccc2C1(Cc1ccncc1)Cc1ccncc1 | inactive | inactive | inactive | inactive | inactive | inactive |  | inactive | inactive | inactive
40 | CN1CCC(=C2c3ccccc3CC(=O)c3sccc32)CC1 |  |  | 8.49 µM (active) |  |  |  |  |  |  | inactive
41 | NC12CC3CC(CC(C3)C1)C2 | inactive | inactive | inactive | inactive | inactive | inactive |  | inactive | inactive | inactive
42 | CCOC(=O)Nc1ccc(NCc2ccc(F)cc2)nc1N |  |  | inactive |  |  | 10 µM (active) | 10 µM (active) |  | 12.6 µM (active) | 
43 | CN(C)C(=N)N=C(N)N |  | inactive |  |  |  | inactive | inactive | inactive | inactive | inactive
44 | CC[C@@]1(O)C(=O)OCc2c1cc1n(c2=O)Cc2cc3c(CN(C)C)c(O)ccc3nc2-1 | 4.78 µM (active) |  | 6.75 µM (active) | 6.01 µM (active) | 6.01 µM (active) |  | 8.91 µM (active) |  |  | 4.47 µM (active)
45 | CC(COc1ccccc1)N(CCCl)Cc1ccccc1 (stereo not given) |  | inactive |  | inactive |  |  | 11.2 µM (active) |  | inactive | inactive

From PubChem BioAssay (NCATS)
